Usually Inhibition stands for the share of the control response that was lost under treatment. Read a low Inhibition as a weak effect.

Consider 31 molecules from ChEMBL document CHEMBL1157539, “Thousands of chemical starting points for antimalarial lead identification” (Nature, 2010).

What all share (assay type): functional
Assay [1] has as its system Plasmodium falciparum. In words: GSK_TCMDC: Inhibition of Plasmodium falciparum 3D7 in whole red blood cells, using parasite LDH activity as an index of growth. Test compounds present at 2uM.
Assay [2] concerns Plasmodium falciparum. Put plainly: GSK_TCMDC: Inhibition of Plasmodium falciparum Dd2 in whole red blood cells, using parasite LDH activity as an index of growth. Test compounds present at 2uM.
The test system of the next assay is HepG2. In words: GSK_TCMDC: Percent inhibition of human HepG2 cell line. Test compounds present at 10uM.

On to `COc1ccc(CNC2CCCC2)cc1-c1ccc(S(=O)(=O)NCCN2CCCC2)s1.O=C(O)C(F)(F)F`, for which the Inhibition in the assay on Plasmodium falciparum [1] came to 96%; with Plasmodium falciparum [2], 17%; with HepG2, 17%.

As for `Cc1ccc(CN2CCCN(Cc3cccc(NC(=O)c4ccc(-c5ccccc5)cc4)c3)CC2)cc1C.O=C(O)C(F)(F)F`, the values for the Inhibition with Plasmodium falciparum [1], with Plasmodium falciparum [2] and in the assay with HepG2 were 84%, 19% and 43%, respectively.

`O=C(Nc1ccc(-c2csc(-c3nc4ccccc4[nH]3)c2)cc1)Nc1ccsc1`: the Inhibition in the assay on Plasmodium falciparum [1] was 100%; with Plasmodium falciparum [2], 17%; in the assay with HepG2, 50%.

Turning to `Cc1sc(N2CCCCC2)nc1C(=O)Nc1ccc(F)cc1C(F)(F)F.O=C(O)C(F)(F)F`, the Inhibition in the assay with Plasmodium falciparum [1] was 86%; in the assay on Plasmodium falciparum [2] it was 35%; in the assay on HepG2, 0%.

As for `O=C(Nc1cccc(-c2nc3ccccc3s2)c1)c1ccccc1[N+](=O)[O-]`, the Inhibition came out at 85% in the assay with Plasmodium falciparum [1], 9% with Plasmodium falciparum [2] and 0% in the assay on HepG2.

On to `O=C(NCC1CC1)C1CCN(C(c2ccccc2)c2ccc(Cl)c(Cl)c2)CC1` (stereo not drawn), for which the Inhibition worked out at 97% with Plasmodium falciparum [1], 96% with Plasmodium falciparum [2] and 7% in the assay on HepG2.

In the case of `Cc1ccc(CCC(C)NCC(O)c2cccc(C(F)(F)F)c2)cc1` (stereo not drawn), the Inhibition is given as 99% with Plasmodium falciparum [1], 98% in the assay on Plasmodium falciparum [2] and 0% in the assay with HepG2.

Regarding `CN1CCN(CCCSc2ccc3c(c2)ncn3-c2cc(OCc3ccccc3C(F)(F)F)c(C(N)=O)s2)CC1.O=CO`, the Inhibition was 100% in the assay with Plasmodium falciparum [1], 86% with Plasmodium falciparum [2] and 28% in the assay on HepG2.

On to `COc1ccc(N2C(N)=NC(N)=NC2(C)C)cc1OC.Cl`, for which the Inhibition in the assay on Plasmodium falciparum [1] is listed as 95%; with Plasmodium falciparum [2] it was 0%; in the assay on HepG2, 13%.

For `Cc1n[nH]c(C)c1C1CCN(CC2CCC(NC(=O)/C=C/c3ccc(Cl)c(Cl)c3)CC2)CC1` (stereo not drawn), the Inhibition in the assay with Plasmodium falciparum [1] was found to be 100%; in the assay with Plasmodium falciparum [2], 53%; in the assay with HepG2, 15%.

For the molecule `CCCCNC(=O)c1cc(CNC2CCCCC2)ccc1-c1cccc(CNCc2ccc(-c3ccccc3)cc2)c1.O=C(O)C(F)(F)F`, the Inhibition in the assay with Plasmodium falciparum [1] was determined as 100%; with Plasmodium falciparum [2], 85%; in the assay on HepG2, 100%.

`O=C(CSc1nccn1Cc1ccco1)Nc1cc(C(F)(F)F)ccc1Cl`: the Inhibition in the assay with Plasmodium falciparum [1] is on record as 91%; with Plasmodium falciparum [2] it was 66%; in the assay with HepG2 it was 9%.

`CN(c1ccc(NC(=O)Nc2cccc(Cl)c2)cc1)c1ccnc(N)n1.Cl`: the Inhibition in the assay on Plasmodium falciparum [1] amounted to 100%; in the assay on Plasmodium falciparum [2] it was 40%; with HepG2, 75%.

For the molecule `CC1(C)Cc2c([nH]c3ccccc23)C(CCCCCCCCC2=NC(C)(C)Cc3c2[nH]c2ccccc32)=N1.Cl`, the Inhibition was 99% in the assay with Plasmodium falciparum [1], 88% in the assay on Plasmodium falciparum [2] and 100% in the assay with HepG2.

With `CC(CCc1ccccc1)NCC(O)c1cccc([N+](=O)[O-])c1` (stereo not drawn), the Inhibition in the assay on Plasmodium falciparum [1] turned out to be 97%; in the assay with Plasmodium falciparum [2] it was 98%; in the assay with HepG2 it was 0%.

On to `CC(C)(CNCc1cccc(Oc2cccc(C(F)(F)F)c2)c1)c1nc(-c2ccnc(N)n2)c(-c2ccc(Cl)c(O)c2)[nH]1.Cl`, for which the values for the Inhibition with Plasmodium falciparum [1], in the assay on Plasmodium falciparum [2] and with HepG2 were 99%, 98% and 23%, respectively.

Turning to `CC(C)CCN1CCCN(Cc2cccc(NC(=O)c3cc4ccccc4s3)c2)CC1.O=C(O)C(F)(F)F`, the Inhibition in the assay with Plasmodium falciparum [1] worked out at 96%; in the assay with Plasmodium falciparum [2], 8%; with HepG2 it was 34%.

For the molecule `CC(=O)Oc1cc(C(=O)Nc2ccc(Cl)cc2)cc2ccccc12`, the results for the Inhibition in the assay on Plasmodium falciparum [1], in the assay with Plasmodium falciparum [2] and with HepG2 were 88%, 47% and 16%, respectively.

As to `N#Cc1cc(C(=O)c2cc(Br)ccc2O)cn(C2CCCCC2)c1=O`, the Inhibition in the assay on Plasmodium falciparum [1] is reported as 89%; in the assay on Plasmodium falciparum [2] it was 9%; with HepG2 it was 3%.

Regarding `CCc1nc2c(cnn2CC)c(NC2CCOCC2)c1CNC(=O)c1ccoc1C`, the Inhibition in the assay on Plasmodium falciparum [1] amounted to 97%; in the assay on Plasmodium falciparum [2], 87%; in the assay on HepG2, 6%.

Take `Cc1c(NC(=O)COc2ccc(Cl)cc2C(=O)c2cc(F)cc(C(F)(F)F)c2)ccc2ncsc12`: the Inhibition in the assay with Plasmodium falciparum [1] is 86%; in the assay with Plasmodium falciparum [2], 18%; in the assay on HepG2, 0%.

For `CN(C)Cc1cccc(-c2ccc(NC(=O)c3ccc4c(=O)n(C5CCCCC5)cnc4c3)cc2)c1`, the Inhibition in the assay with Plasmodium falciparum [1] worked out at 96%; in the assay on Plasmodium falciparum [2], 53%; in the assay with HepG2 it was 92%.

As to `CS(=O)(=O)Cc1ccc(Nc2ncc(Cl)c(Nc3cccnc3C(N)=O)n2)cc1.Cl`, the values for the Inhibition in the assay with Plasmodium falciparum [1], with Plasmodium falciparum [2] and with HepG2 were 97%, 97% and 54%, respectively.

In the case of `Cc1sc2ccc(Cl)cc2c1S(=O)(=O)Nc1ccc2nccc(N3CC(C)NC(C)C3)c2c1.Cl` (stereo not drawn), the Inhibition in the assay on Plasmodium falciparum [1] is given as 100%; in the assay on Plasmodium falciparum [2], 100%; with HepG2 it was 17%.

As for `NCc1cccc(-c2ccc3ccnc(N)c3c2)c1`, the Inhibition with Plasmodium falciparum [1] worked out at 100%; with Plasmodium falciparum [2] it was 96%; in the assay on HepG2, 7%.

Turning to `O=C(NCC1CCN(Cc2ccc(F)cc2)C1)c1cc(-c2cccc(C(F)(F)F)c2)cs1.O=C(O)C(F)(F)F` (stereo not drawn), the Inhibition in the assay with Plasmodium falciparum [1] is on record as 93%; in the assay with Plasmodium falciparum [2] it was 18%; in the assay on HepG2 it was 38%.

For the molecule `O=C(O)C(F)(F)F.OCC1CCN(Cc2ccc(-c3ccc(-c4nc5cc(C(F)(F)F)ccc5[nH]4)s3)cc2)CC1`, the Inhibition stood at 100% in the assay with Plasmodium falciparum [1], 90% in the assay on Plasmodium falciparum [2] and 35% in the assay on HepG2.

Regarding `COc1ccc(-c2ccc(NC(=O)c3cccc(Cl)c3)cc2)cc1CN(C)CCO.O=C(O)C(F)(F)F`, the Inhibition in the assay on Plasmodium falciparum [1] is given as 89%; in the assay with Plasmodium falciparum [2], 52%; with HepG2, 39%.

Consider `CC(C)(C)c1ccc(-c2cc3c(ccc4nc(N)nc(N)c43)[nH]2)cc1`, for which the Inhibition in the assay with Plasmodium falciparum [1], in the assay with Plasmodium falciparum [2] and in the assay with HepG2 was 100% each time.

With `Cc1c(C(=O)NCc2ccncc2)sc2nc(-c3cccc([N+](=O)[O-])c3)cn12`, the Inhibition was 97% in the assay on Plasmodium falciparum [1], 29% with Plasmodium falciparum [2] and 18% with HepG2.

Consider `O=C(Nc1cccc(-c2nn3ccccc3c2-c2ccnc(Nc3cccc(F)c3)n2)c1)c1c(F)ccc(F)c1F`, for which the Inhibition amounted to 96% in the assay with Plasmodium falciparum [1], 73% with Plasmodium falciparum [2] and 33% in the assay on HepG2.
